Measured values: PubChem BioAssay AID1626 (SRMLSC, 2009)
About 2,000 (0.91%) of roughly 220,000 compounds were called active. Not shown: some 2% with an inconclusive outcome. Not all results are given here. Measured potencies and affinities stand elsewhere. Unmarked numbers belong to inactive results. No stated cut-off is given here; in the data, inconclusive means inhibition above about 80% without an active follow-up result; inactive means below that; test concentration not stated here.

Assay: M. tuberculosis H37Rv growth inhibitors, H37Rv strain (AID 1626);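 further: bacteria incubated seven days before Alamar blue readout; 0% = bacteria only wells and 100% = bacteria with antibiotic wells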
Details: active compounds read high, concentration not given here

Structure (SMILES) | inhibition [%]
Cc1onc(-c2ccccc2Cl)c1C(=O)N1C=CC(C(F)(F)Cl)=NCC1 | 1.09
O=C(NCc1ccc(Cl)cc1)c1cc(-c2cccs2)on1 | -1.76
Cc1cccc(SCC(=O)Nc2ccccc2[N+](=O)[O-])c1 | 7.5
COc1ccc(N=C2S/C(=C\c3ccc(OCC(=O)O)cc3)C(=O)N2CCc2c[nH]c3ccccc23)cc1 | -4.37
Cc1ccc(C)c(CN2C(=O)COc3ccc(C(=O)c4ccccc4C(=O)O)cc32)c1 | 15.8
CCN(CC)S(=O)(=O)c1cccc(NC(=O)COC(=O)CNC(=O)c2cccc(F)c2)c1 | -4.29
Cc1ccccc1NS(=O)(=O)c1cc(C(=O)NCc2ccco2)ccc1C | -1.94
COc1cc(NC(=O)CSc2nnc(C)s2)cc(OC)c1OC | 0.33
CCn1cc(Cl)c(C(=O)Nc2nc3ccccc3n2CCN2CCCCC2)n1 | 3.91
CCn1c(NC(=O)Nc2ccccc2OC)nc2ccccc21 | 81.5
Cc1ccc(-c2nc(C(F)(F)F)cc(=O)[nH]2)cc1 | -0.92
CCOC(=O)c1c(NC(=O)c2nn(CC)cc2Br)c(C#N)cn1-c1ccccc1 | -6
COc1ccc(OC)c(CN2CCCC(C(=O)c3ccccc3SC)C2)c1 (stereo not given) | 5
COc1ccc(O)c(CN2CCCC(C(=O)c3ccccc3SC)C2)c1 (stereo not given) | -3.14
CCOC(=O)N1CCC(N2CCCC(C(=O)c3cc(C)c(OC)c(C)c3)C2)CC1 (stereo not given) | -0.88
CCn1ccnc1CN1CCCC(C(=O)c2ccc(OC)cc2OC)C1 (stereo not given) | -1.43
CCn1ccnc1CN1CCCC(C(=O)c2cc(C)c(OC)c(C)c2)C1 (stereo not given) | 9.37
CCOC(=O)N1CCC(N2CCCC(C(=O)c3cccc(OC)c3)C2)CC1 (stereo not given) | 0.16
CC(C)Oc1cccc(C(=O)C2CCCN(Cc3ccon3)C2)c1 (stereo not given) | 5.09
Cc1ncc(CN2CCCC(C(=O)c3cccc(OC(C)C)c3)C2)s1 (stereo not given) | -0.24
c1ccc(-c2cnc(SCCN3CCOCC3)n2CC2CCCO2)cc1 (stereo not given) | 4.09
CCN(CC)C(=O)C(=O)c1cccn1-c1c(Cl)cccc1C#N | -1.07
NC(=O)c1cn(-c2ccccc2)nc1-c1cccnc1 | -9.42
CC1CC(=O)N(CC(=O)NCc2ccco2)c2ccccc2S1 (stereo not given) | -7.83
O=C(CCc1nnc(CCc2c[nH]c3ccccc23)o1)NC1CCC1 | -2.04

Structure (SMILES) | inhibition [%]
COc1ccc(NC(=O)c2ccccc2[N+](=O)[O-])cc1 | -5.35
Cc1c(C(=O)NCCCn2ccnc2)oc2ccccc12 | 3
CCc1ccc(/C=N/NC(=O)c2cc(C)on2)s1 | 4.86
CC(C)CCNC(=O)CCSCCC(=O)NCCC(C)C | -5.9
Cc1cccc(CN2CCCC(C(=O)c3ccc4c(c3)OCO4)C2)n1 (stereo not given) | 9.77
COc1ccc(C(=O)C2CCCN(Cc3cnc(C)s3)C2)cc1OC (stereo not given) | -7.69
COc1cccc(C(=O)C2CCCN(Cc3cccc(C)n3)C2)c1 (stereo not given) | 6.54
COc1ccc(C(=O)C2CCCN(Cc3cnc(C)s3)C2)c(OC)c1 (stereo not given) | 1.52
COc1c(C)cc(C(=O)C2CCCN(Cc3ccccn3)C2)cc1C (stereo not given) | 52.1
COc1ccc(C(=O)C2CCCN(Cc3cccc(C)n3)C2)c(OC)c1 (stereo not given) | -9.04
Cc1cccc(-n2ncc3c(Nc4ccc(F)cc4)ncnc32)c1 | 8.29
COc1ccc(N2C(=O)c3ccccc3S2(=O)=O)cc1 | -3.28
COc1ccc(CN2CN=C(Nc3nc4ccccc4s3)NC2)cc1 | -0.93
CCNC(=S)N/N=C/c1ccc(OCCOc2ccccc2C)cc1 | -4.17
COC(=O)c1ccc(CNC(=O)COc2ccccc2Br)o1 | 5.3
CC[n+]1ccccc1/C=C/Nc1ccccc1 | -7.49
O=C(CSc1nccc(=O)[nH]1)Nc1ccc(F)c(Cl)c1 | -0.08
O=C(CSc1nccc(=O)[nH]1)Nc1ccc2c(c1)OCCO2 | 31.1
S=c1[nH]nc(-c2ccncc2)n1/N=C/C(Cl)=C\c1ccccc1 | 6.36
COc1cc(CNc2ncn[nH]2)ccc1OCc1cccc(C)c1 | 5.16
COc1ccc(O)c(C(=O)c2cnc3c(c2)CN(C)C(=O)N3)c1 | -1.06
CC1(C)CC(NC(=O)c2ccccn2)CC(C)(C)N1O | 1.26
S=C1NCCNC(=S)NCCOCCOCCOCCN1 | -1.99
CC(C)(C)c1cc(-n2ccnc2)n2ncc(-c3ccc(Cl)cc3)c2n1 | 6.96
Cc1cc(NCCCn2ccnc2)n2ncc(-c3ccccc3)c2n1 | 18.5

Structure (SMILES) | inhibition [%]
Clc1ccc(-n2ncc3c(NCCCn4ccnc4)ncnc32)cc1 | -5.48
Cc1cc(NCCCN2CCOCC2)n2ncc(-c3ccccc3)c2n1 | 7.39
COC(=O)c1cc(Br)c(=O)n(CCC2=CCCCC2)c1 | -7.27
O=C(NC(=S)Nc1ccc(CN2CCOCC2)cc1)c1ccco1 | -0.41
COc1ccc(-c2[nH]ncc2CN2CCC(N3CCSCC3)CC2)c(F)c1 | -0.36
Cc1ccc(-c2nn(-c3ccccc3)cc2/C=N/NC(=O)c2ccc(Br)o2)cc1 | 0.66
Clc1ccc(Cl)c(OCCCCNCc2ccccc2)c1 | 11.2
Clc1cc(Br)ccc1OCCCNCc1ccccc1 | 23
Cc1ccc(C)c(OCCCC(=O)Nc2ccc(N3CCOCC3)cc2)c1 | -9.52
Cn1c(SCC(=O)N2CCOCC2)nnc1-c1cnccn1 | -10.3
CCCCOc1ccc(C(=O)Nc2cc(C)c(OCC(=O)N3CCOCC3)c(C)c2)cc1 | -1.36
CCC(C)[C@H](N)c1nnc(SCC(=O)c2ccc(Cl)cc2)o1 (stereo not given in full) | -1.21
Cn1c(SCCCC(=O)c2ccc(F)cc2)nnc1-c1ccncc1 | 5.49
CC1=C(CCN2CCN(C3CCCC3)C(CCO)C2)C(C)(C)CCC1 (stereo not given) | 3.37
CC1=C(CCN2CCN(C(C)C)C(CCO)C2)C(C)(C)CCC1 (stereo not given) | 1.16
CC1(C)Oc2ccc3ccc(=O)oc3c2/C(=C/Nc2ccccn2)C1=O | -6.19
COc1ccc(OC)c(CCNC(=O)C(=O)Nc2ccc3nc4n(c(=O)c3c2)CCCCC4)c1 | 9.2
CCN(CC)CCOC(=O)c1cccc(OC)c1 | -3.6
N#C/C(=C\Nc1ccc2c(c1)OCCO2)c1nc(-c2ccccc2)cs1 | -0.56
COc1ccc(-c2csc(/C(C#N)=C/Nc3ccc4c(c3)OCCO4)n2)cc1 | 5.83
COc1cc2c(cc1N/C=C(\C#N)c1nc(-c3ccc(F)cc3)cs1)oc1ccccc12 | 5.47
COc1cccc(-c2csc(/C(C#N)=C/Nc3cc4oc5ccccc5c4cc3OC)n2)c1 | 6.75
Cc1ccc(-c2csc(/C(C#N)=C/Nc3ccc4c(c3)OCCO4)n2)cc1 | -3.12
Cn1c(=O)c2c(ncn2CC(=O)OCC(=O)NCc2ccc(Cl)cc2)n(C)c1=O | -4.25
CCOC(=O)CSC(CC)C(=O)Nc1nnc(CC)s1 (stereo not given) | 8.43

Structure (SMILES) | inhibition [%]
Cc1cc(Cl)ccc1N(CC(=O)NCc1ccc2c(c1)OCO2)S(C)(=O)=O | -3.37
O=C(CCC(=O)c1cccs1)OCc1nc2ccccc2s1 | -8.64
CC[C@@H](CO)C1CC2NC3CC4(c5ccccc5N(C)[C@@H]24)C(O)C31 (stereo not given in full) | -2.7
COc1ccc(/C=N/N2C(=O)c3ccccc3C2=O)cc1 | 1.55
CCCCCC(=O)Nc1nc(C)c(-c2csc(Nc3ccccc3OC)n2)s1 | 3.41
CCCCC(=O)Nc1nc(C)c(-c2csc(Nc3ccccc3OC)n2)s1 | 6.85
CCN(CC)CCCN1C(=O)C(O)=C(C(=O)c2cc3ccccc3o2)C1c1ccccn1 (stereo not given) | -1.65
Cc1ccc(NC(=O)CSCC#N)cc1 | -3.07
N#CCSCC(=O)Nc1ccc(Cl)cc1 | -6.68
CC(=O)Nc1ccc(S(=O)(=O)NCCC(=O)Nc2ccc(C)c(Cl)c2)cc1 | 1.88
Cc1ccc(S(=O)(=O)NCCC(=O)Nc2ccc(Cl)c(Cl)c2)cc1C | 68.7
O=C(Nc1cccc(S(=O)(=O)NC2=NCCCCC2)c1)c1cc(-c2ccncc2)nc2ccccc12 | 5.09
CNc1nc(N)c(C(=O)C23CC4CC(CC(C4)C2)C3)s1 | 7.78
CC1CN(c2ncc(/C=N/NC(=O)c3ccccc3O)s2)CC(C)O1 (stereo not given) | 48
c1ccc(OCCOCCN2CCOCC2)cc1 | 8.38
OCCOCCN1CCN(C(c2ccccc2)c2ccc(Cl)cc2)CC1 (stereo not given) | -10.7
O=C(NN1CCN(Cc2ccccc2)CC1)c1ccc(Cl)cc1 | -1.31
O=C(COc1cc(O)c2c(=O)cc(-c3ccccc3)oc2c1)c1ccccc1 | -4.52
CCOc1ccc(-c2nnc(-c3ccccc3)o2)cc1 | 8.69
CCc1ccc(C(=O)COC(=O)c2ccc(-c3nnc(-c4ccccc4)o3)cc2)cc1 | -8.3
NC(=O)COc1ccc2oc(-c3ccccc3)cc(=O)c2c1 | 1.94
CC(C)(C)OC(=O)COc1cc(O)c2c(=O)cc(-c3ccccc3)oc2c1 | 5.56
CCOC(=O)Cc1nnc(-c2ccccc2)o1 | -3.07
CCOC(=O)c1cccc(COC(=O)c2cccc(-c3nnc(-c4ccccc4)o3)c2)c1 | 2.8
CCOC(=O)c1cc(=O)c2ccc(OCC(=O)Nc3ccccc3)cc2o1 | 3.25
